Screening data from PubChem BioAssay.
HCMV inh = inhibitors of human cytomegalovirus; hit rate 4.5% among 410,000; activity change, negative = inhibition, % at 57.5 µM; HFF cells, HCMV-luciferase reporter, 72 h; active compounds read low; AID 1259415; in the data active = activity change below about -60%; inconclusive = no clear call, values can overlap the other calls; inactive = above about -39%; also: % is scaled to controls: 0 for no effect and ±100 for the full control effect
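Luciferase read-out from HCMV-luciferase-infected HFFs (MOI 1 PFU/cell) 72 h post infection at 37C; compounds added after 16 h cell attachment; activity normalized between buffer-only basal and Salinomycin (10uM) inhibitor controls.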
HCV inh = HCV inhibition | hit rate 3.4% among 340,000 | Huh7.5.1 HCVcc-Cre infection, luciferase reporter, 44 h | Potency, µM (doses to about 41.8 µM), for the others: top-dose activity change, negative = inhibition, most hits filed as inhibitors; also: potency is read from the fitted curve at half-maximal effect; % is scaled to controls: 0 for no effect and ±100 for the full control effect
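Reporter virus HCVcc-Cre (~0.5 moi) infects cells exposed to compound; seeding density 1,000 cells/well with 4 h settling beforehand. Luminescence, 15 sec read, taken 44 h post-infection following a 15 min RT substrate incubation.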
Pf growth 96h = P. falciparum growth inhibition at 96 hour, primary screen for plastid delayed-death inhibitors; P. falciparum luciferase reporter growth, 96 h; Potency, µM (highest dose often 28.7 µM), for the others: at the highest dose activity change, negative = inhibition, usual class: inhibitors; hit rate 6.9% among 320,000; AID 504834; also: potency is read from the fitted curve at half-maximal effect; % is scaled to controls: 0 for no effect and ±100 for the full control effect
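Compounds incubated with erythrocytes infected by luciferase-expressing P. falciparum (2% hematocrit, 0.05% parasitemia final) for 96 hours, 37 C in 5% CO2. Growth inhibition scored as decreased luciferase luminescence.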
Pf growth 48h = inhibits P. falciparum growth in the first generation, 48 h; Potency, µM (highest dose often 28.7 µM), inactives show at the top dose activity change, negative = inhibition, usual class: inhibitors; P. falciparum luciferase growth in erythrocytes, 48 h; hit rate 5.9% among 310,000; also: potency is read from the fitted curve at half-maximal effect; % is scaled to controls: 0 for no effect and ±100 for the full control effect
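Read-out is firefly luciferase luminescence from an integrated reporter in P. falciparum, so falling signal marks reduced parasite growth. Infected erythrocytes were at 2% hematocrit and 0.1% parasitemia (final) in Albumax-supplemented RPMI 1640.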
CHX counter = counter-screen for Shiga toxin inhibitors: cycloheximide protein synthesis inhibition | cell reporter, cycloheximide protein synthesis inhibition counterscreen | max response, % | hit rate 12% among 300,000; in the data active = max response mostly above about 13%, no sharp cut-off; inactive = mostly below about 14%; also: read at 38.3 µM for the half of the compounds with a filed dose; 0% is about no effect
Shiga toxin inh = Shiga toxin inhibition | Vero cells, Shiga toxin protein synthesis inhibition reporter | inhibition, % at 38.7 µM | hit rate 9.2% among 290,000; in the data active = inhibition mostly above about 28%, no sharp cut-off; inactive = mostly below about 43%; also: 0% is about no effect
* hit, by the source's call; ? = inconclusive; . = not tested or not shown; + = active, no number; [ ] = another dose, or the depositor's remark. Only some compounds are listed: those with a hit (about 21% of all), similar ones and a draw of the others. Unless noted, calls follow the shape of the dose curve; as a rule, active = well fitted inhibition curve with a large enough effect; inconclusive = small, poorly fitted or top-dose-only effect, or another doubt; inactive = no such curve, though single readings can be large or run the other way.

SMILES | HCMV inh | HCV inh | Pf growth 96h | Pf growth 48h | CHX counter | Shiga toxin inh
CC1CCCCC1NC(=O)c1ccc(S(=O)(=O)NCC2CCCO2)cc1 (centres undefined) | -19 | 13% | -20% | 0% | -2 | 18
Cc1ccc2occ(CC(=O)Nc3ccc(S(=O)(=O)N4CCC(C)CC4)cc3)c2c1 | -4 | . | . | . | . | .
Cc1[nH]c2ccccc2c1/C=N/NC(=O)c1cccs1 | 105 | ? | 79%[1.15 µM] | 22% | 51* | 100
COC(=O)c1ccc(CO/N=C2\CCCc3nonc32)cc1 | 28 | 19% | 11% | 80% | 44* | 53
O=C(Nc1nnc([C@H]2C[C@H](O)[C@@H](CO)O2)s1)C(c1ccccc1)c1ccccc1 | -12 | . | . | . | . | .
Cc1nc(Nc2ccc(S(N)(=O)=O)cc2)sc1C(=O)Nc1ccccc1 | -69* | ? | -3% | 16% | -2 | -9
O=C1C=C(c2cc(F)ccc2F)C[C@@H](c2ccc(Cl)cc2)C1 | -23 | ? | ? | 3.7µM* | . | .
CCOc1ccc(-n2c(C)nc3cc(C(=O)NCC4CCCO4)ccc32)cc1 (centres undefined) | -35 | 4% | ? | ? | 2 | -10
CC(C)(C)c1ccc(C(=O)Nc2ccc(NC(=O)c3ccc(Cl)c(Cl)c3)cc2)cc1 | -7 | . | . | . | . | .
COc1ccccc1Nc1ccc(S(=O)(=O)N2CCCCC2)cc1[N+](=O)[O-] | ? | 12% | ? | ? | -3 | -10
CCCCC1=NN(C(=O)c2cccnc2)C(O)(C(F)(F)F)C1 (centres undefined) | 2 | ? | 7% | 147% | 2 | 17
COc1cc(NC(=S)NCCCO)c(OC)cc1Cl | 1 | 9% | ? | 20% | 4 | -6
CC(C)(C)n1ncc2c(=O)n(CC(=O)NCCc3ccccc3)cnc21 | 9 | -5% | 96% | 35% | 21* | 61*
CCc1ccc(Nc2nnc(SC(C)C(=O)NC3CC3)s2)cc1 (centres undefined) | -18 | -3% | . | . | . | .
COc1ccc(S(=O)(=O)N(C)c2ccc(C(=O)Nc3ccccc3C(=O)N3CCOCC3)cc2)cc1OC | ? | -16% | ? | 12µM* | 0 | -6
COc1cccc(C(C(=O)NC2CCCC2)N(C(=O)c2ccco2)c2ccccc2F)c1OC (centres undefined) | 25 | 7% | 31% | 8.3µM* | -2 | 5
CC1=C(C(=O)OCC2CCCO2)C(c2cccc(C(F)(F)F)c2)C2=C(CC(c3ccco3)CC2=O)N1 (centres undefined) | -9 | ? | . | 13µM* | 3 | 18
NC(Cc1c[nH]c2ccccc12)C(=O)Nc1ccccc1 (centres undefined) | 79 | -6% | . | . | . | .
O=C(NC1CCCCC1)C1c2ccccc2OCC(=O)N1CC(F)(F)F (centres undefined) | 0 | . | . | . | . | .
COc1ccc(C)cc1NC(=O)C(CCSC)NS(=O)(=O)c1ccc2c(c1)oc(=O)n2C (centres undefined) | 0 | . | . | . | . | .
CCOC(=O)c1cnc(SCCc2ccccc2)nc1N | 103 | -18% | 3% | 98% | 35* | 97*
Cc1ccc(-c2nnc(SCC(=O)N(C)C)nc2-c2ccc(C)cc2)cc1 | -60* | -13% | ? | ? | -4 | -9
O=C(CSc1nnc(C2COc3ccccc3O2)o1)N1CCCCC1 (centres undefined) | -15 | 4% | ? | . | -2 | 32
O=C(CC(=O)NCc1cccnc1)NCc1cccnc1 | 29 | -5% | 10µM* | 8% | -5 | -12
Cc1ccc(Cn2ccsc2=NC(=O)COC(=O)c2ccc(NC(=O)CC#N)cc2)cc1 | -7 | ? | 10µM* | 13µM* | . | .
SMILES | HCMV inh | HCV inh | Pf growth 96h | Pf growth 48h | CHX counter | Shiga toxin inh
CC(C)(C)[C@@H]1COC(=O)[C@H](Cc2ccc(F)cc2)CC/C=C\C[C@@H](CC(=O)N(CCO)Cc2ccccc2)C(=O)N1 | -16 | 1% | . | . | . | .
O=C(CCN1C(=O)S/C(=C\c2cccs2)C1=O)NC1=NCCS1 | ? | 8% | -23% | 0% | 17* | 32
CCc1ccc(C(=O)/C=C/NCc2ccc(F)cc2)cc1 | -13 | 29% | ? | ? | 19* | 49
CC(C)Oc1ccc(CSc2ncn[nH]2)cc1 | -4 | -5% | 59% | 63% | 32* | 51*
CN(Cc1cc(Br)cc(Br)c1N)C1CCCCC1 | 0 | . | 19µM* | ? | . | .
CCCc1cc(=O)oc2cc(OCC(=O)N3CCN(Cc4ccc5c(c4)OCO5)CC3)ccc12 | -21 | ? | 12µM* | ? | -2 | -2
O=C1CC(N(O)c2ccccc2)C(=O)N1c1ccc(Cl)c(Cl)c1 (centres undefined) | 3 | 6% | 31% | 11% | 10* | 18
Fc1ccc(Nc2nc(N/N=C/c3ccco3)nc(N3CCCCC3)n2)cc1 | ? | 11µM* | -23% | ? | 2 | 20
CC1CCN(S(=O)(=O)c2cn(CC(=O)N3CC(C)CC(C)C3)c(=O)c3ccccc23)CC1 (centres undefined) | ? | 14% | ? | 0% | -5 | -14
COc1ccc(/C=N/NC(=O)c2cccc([N+](=O)[O-])c2)cc1OC | 15 | 2% | -25% | 8% | 1 | 17
COc1cccc(NC(=O)[C@@H](NC(=O)N2C[C@H]3C[C@@H](C2)c2cccc(=O)n2C3)C(C)C)c1 | -25 | -17% | 8% | 17% | -2 | 2
CC1NC(=O)C(N)CNC(=O)C(C2CCN=C(N)N2)NC(=O)/C(=C/NC(N)=O)NC(=O)C(CNC(=O)CC(N)CCCN)NC1=O (centres undefined) | . | . | . | . | -7 | -3
O=C(/C=C/c1ccc(S(=O)(=O)N2CCOCC2)cc1)Nc1ccc(F)c(F)c1F | -38 | ? | . | . | . | .
Cc1nc(Nc2ccc(S(N)(=O)=O)cc2)sc1-c1ccccc1 | -17 | ? | 32% | 20% | 31* | 47
COc1cccc(CCNC(=O)c2cnc3sc(N4CCCCCC4)nn3c2=O)c1 | 1 | . | . | . | . | .
COc1cccc(Cn2c(CNC(=O)CCc3ccccc3)nc3cccnc32)c1 | 1 | . | . | . | . | .
CCCN1C2CCCC1CC(NC(=O)Nc1cccc(C(C)=O)c1)C2 (centres undefined) | 41 | 2.8µM* | ? | ? | -2 | -11
O=C(NC1CC2CCCC(C1)N2Cc1ccccc1)c1ccc([N+](=O)[O-])cc1 (centres undefined) | 6 | -17% | 0.37µM* | 0% | -2 | -23
COC(=O)c1[nH]c(C)c(/C(O)=C2\C(=O)C(=O)N(CCN3CCOCC3)C2c2ccc(C)o2)c1C (centres undefined) | -38 | 1% | 0% | 0% | 1 | 37
Cc1ccc(C(=O)N/C(=C\c2ccccc2)C(=O)OCc2ccccc2)cc1 | 2 | -3% | 177% | -26% | 45* | 71*
CCc1ccc(NC(=O)N(Cc2cn(CC)c3ccccc23)C2CCCCC2)cc1 | -104* | . | . | . | . | .
